Laboratory results reported in article PMC5540273 (PLoS ONE, 2017).

Experiments:
Conditions in all cases: concentration: 1 μM, replicates: in singlicate; n = 1
PIK4CB = test system: T1, PIK4CB
T1 construct: gene PI4KB

PIKFYVE = test system: PIKFYVE
PIM1 = test system: PIM1
PIM2 = test system: PIM2
PIM3 = test system: PIM3
PIP5K1A = test system: PIP5K1A
PIP5K1C = test system: PIP5K1C
PIP5K2B = test system: PIP5K2B
PIP5K2C = test system: T2, PIP5K2C
T2 construct: gene PIP4K2C

PKAC-alpha = test system: T3, PKAC-alpha
T3 construct: gene PRKACA
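Further: KINOMEscan kinase panel screen.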

| Compound | %Inh (PIK4CB) [%] | %Inh (PIKFYVE) [%] | %Inh (PIM1) [%] | %Inh (PIM2) [%] | %Inh (PIM3) [%] | %Inh (PIP5K1A) [%] | %Inh (PIP5K1C) [%] | %Inh (PIP5K2B) [%] | %Inh (PIP5K2C) [%] | %Inh (PKAC-alpha) [%] |
| --- | --- | --- | --- | --- | --- | --- | --- | --- | --- | --- |
| COc1ccc(Nc2nccc(NCCNC(=O)Nc3cc(C)ccc3C)n2)cc1 [GSK1379899] | 0 | 0 | 0 | 0 | 0 | 0 | 18 | 6 | 39 | 0 |
| COc1ccc(CSc2nnc(-c3ccc4nccn4c3)o2)cc1C(F)(F)F | 0 | 0 | 6 | 9 | 0 | 2 | 0 | 43 | 0 | 10 |
| Cc1cnc(N)c(/C=C/c2cncc(C(=O)NCCc3ccc(Cl)cc3Cl)c2)c1.Cl [GSK190937] | 0 | 0 | 12 | 0 | 0 | 39 | 35 | 21 | 47 |  |
| COc1ccc(-c2coc3ccc(-c4nnc(C)o4)cc23)cc1 | 0 | 0 | 10 | 21 | 15 | 13 | 14 | 9 | 10 | 3 |
| CCCCc1nn2ncccc2c1-c1ccnc(NC2CC2)n1 [GW684374] | 35 | 0 | 0 | 0 | 0 | 0 | 36 | 0 | 75 | 0 |
| Nc1nccc(-c2c(-c3ccc(F)cc3)ncn2C2CCN(Cc3ccccc3)CC2)n1 [SB-219980] | 25 | 6 | 0 | 0 | 0 | 0 | 15 | 0 | 82 | 2 |
| CNc1nc(-c2ccc3c(N)n[nH]c3c2)cc(N2C[C@@H](C(=O)Nc3ccccc3)CC[C@H]2C)n1 [GSK2298859] | 0 | 0 | 0 | 0 | 0 | 0 | 50 | 0 | 3 | 57 |
| CNC(=O)c1ccc(C)c(-n2c(C)cc(OCc3ccc(F)cc3F)c(Br)c2=O)c1 | 0 | 40 | 0 | 0 | 0 | 0 | 1 | 0 | 0 | 0 |
| CC(=O)c1c(C)c2cnc(Nc3ccn(C)n3)nc2n(C2CCCC2)c1=O | 0 | 9 | 0 | 0 | 0 | 0 | 1 | 0 | 91.9 | 0 |
| Cc1nccc(-c2c(-c3ccc(F)cc3)ncn2CCCN2CCOCC2)n1.Cl [SB-282975] | 42 | 0 | 0 | 13 | 0 | 0 | 22 | 0 | 18 | 24 |
| COC(=O)C(NC(=O)NC1CCN(c2ccnc(Nc3ccc(F)cc3)n2)C1)c1ccccc1 (centres unmarked) [GSK1379712] | 16 | 28 | 0 | 0 | 0 | 9 | 41 | 17 | 29 | 0 |
| COc1ccc(Nc2nccc(N3CCC(NC(=O)C(C)c4ccc(Cl)cc4)C3)n2)cc1 (centres unmarked) [GSK1379735] | 0 | 0 | 0 | 0 | 35 | 8 | 52 | 18 | 25 | 0 |
| COc1cc2ncnc(Nc3cccc(Br)c3)c2cc1OC.Cl [GI230329] | 0 | 32 | 21 | 0 | 14 | 0 | 79 | 14 | 52 | 0 |
| CS(=O)(=O)CCNCc1nc(-c2ccc3ncnc(Nc4ccc(OCc5ccccc5)c(Cl)c4)c3c2)cs1.Cl [GW582764] | 0 | 25 | 14 | 0 | 0 | 47 | 52 | 10 | 56 | 0 |
| CC(=O)c1c(C)c2cnc(Nc3ccc(N4CCNCC4)cn3)nc2n(C2CCCC2)c1=O | 0 | 39 | 0 | 0 | 0 | 0 | 0 | 0 | 14 | 0 |
| Fc1ccc(-c2nc[nH]c2-c2ccncc2)cc1 [SB-217360] | 0 | 32 | 19 | 0 | 11 | 19 | 0 | 0 | 2 | 25 |
| CC[C@@H]1CO[C@H](C(=O)Nc2ccccc2)CN1c1cc(-c2ccc3c(N)n[nH]c3c2)nc(NC)n1 [GSK2376236] | 33 | 0 | 14 | 0 | 3 | 0 | 39 | 3 | 3 | 74 |
| Cc1c(Cn2c3ccccc3n3c(=O)cc(N4CCOCC4)nc23)cccc1C(F)(F)F [GSK2306394] | 90.3 | 0 | 6 | 0 | 0 | 0 | 8 | 20 | 0 | 0 |
